According to patent US20220289795, “EFFICIENT METHOD FOR PREPARING PPR PROTEIN AND USE OF THE SAME” (EditForce, Inc., published 2022):

Molecular target: T1, NL_v2_PPR14 (Artificial Sequence)
T1 chain: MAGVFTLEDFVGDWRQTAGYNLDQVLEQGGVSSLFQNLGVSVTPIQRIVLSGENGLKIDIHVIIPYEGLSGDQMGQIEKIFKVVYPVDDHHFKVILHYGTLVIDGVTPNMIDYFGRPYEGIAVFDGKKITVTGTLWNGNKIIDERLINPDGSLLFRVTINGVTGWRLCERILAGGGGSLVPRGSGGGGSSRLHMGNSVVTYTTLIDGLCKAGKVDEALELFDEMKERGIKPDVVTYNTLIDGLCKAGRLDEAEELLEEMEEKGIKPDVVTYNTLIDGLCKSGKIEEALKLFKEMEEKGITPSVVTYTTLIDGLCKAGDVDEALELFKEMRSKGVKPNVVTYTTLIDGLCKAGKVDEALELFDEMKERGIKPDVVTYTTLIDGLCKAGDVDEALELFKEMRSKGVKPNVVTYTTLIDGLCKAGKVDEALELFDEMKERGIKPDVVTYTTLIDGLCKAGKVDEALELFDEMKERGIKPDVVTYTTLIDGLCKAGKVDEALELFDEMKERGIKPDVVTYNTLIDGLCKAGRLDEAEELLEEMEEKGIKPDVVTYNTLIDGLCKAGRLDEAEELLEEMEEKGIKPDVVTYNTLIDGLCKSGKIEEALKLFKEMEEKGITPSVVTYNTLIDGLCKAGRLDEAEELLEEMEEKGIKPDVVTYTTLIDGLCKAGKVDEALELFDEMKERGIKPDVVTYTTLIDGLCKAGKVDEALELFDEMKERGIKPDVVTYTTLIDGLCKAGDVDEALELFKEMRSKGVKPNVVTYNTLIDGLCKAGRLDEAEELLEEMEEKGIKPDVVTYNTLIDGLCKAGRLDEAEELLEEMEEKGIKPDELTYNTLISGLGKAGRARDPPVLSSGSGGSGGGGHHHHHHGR
Assay: RPB-ELISA
Details: tags: N-terminal luciferase, C-terminal 6xHis; label: 5'-biotin; ssRNA
Procedure: RNA probes consisting of a designed 30-base sequence containing 18 bases of the target sequence and modified by biotinylation at the 5′ end (RNA_1, RNA_2, RNA_3, RNA_4, and RNA_5, SEQ ID NOS: 61 to 65) were synthesized (Grainer). To a streptavidin-coated plate (Thermo fisher), the 5′-end biotinylated RNA probes were added, reaction was allowed at room temperature for 30 minutes, and the plate was washed with a lysis buffer (20 mM Tris-HCl, pH 7.6, 150 mM NaCl, 5 mM MgCl₂, 0.5% NP-40, 1 mM DTT, 0.1% BSA). For background measurement, wells to which RNA was not added, but 100 μL of the lysis buffer, 1 μL of 100 mM DTT, and 1 μL of 40 unit/4 RNase inhibitor (Takara, 2313A) were added were also prepared. Then, 200 μL of a blocking buffer (20 mM Tris-HCl, pH 7.6, 150 mM NaCl, 5 mM MgCl₂, 0.5% NP-40, 1 mM DTT, 1% BSA) was added, and the plate surface was blocked at room temperature for 30 minutes. Then, 100 μL of E. coli lysate containing luciferase-fused PPR protein having a luminescence level of 1.5×10⁸ LU/μL was added to each well, and the binding reaction was allowed at room temperature for 30 minutes. The well was washed 5 times with 200 μL of a washing buffer (20 mM Tris-HCl, pH 7.6, 150 mM NaCl, 5 mM MgCl₂, 0.5% NP-40, 1 mM DTT). […] The background (luminescence signal value obtained with adding the PPR protein and without adding RNA) was subtracted from the luminescences of the samples to which a solution containing each RNA and PPR protein was added, and the obtained values were used as the binding powers between the PPR protein and RNA.
By using the v2 motif, PPR proteins for 23 kinds of target sequences (T_1 to T_3, and T_5 to T_24, SEQ ID NOS: […]) were prepared (NL_v2_PPR1 to 3, and NL_v2_PPR5 to 24, SEQ ID NOS: 56 to 58 and 70 to 88), and RPB-ELISA was used to analyze bindings of all the combinations. The experimental method was the same as that used in Example 3.

Sequence | binding signal [log2 luminescence]
GGUUAGAGAUACAGUGUG | 22
